Experimental findings from PubChem BioAssay (EPA / NIEHS) are described below.

Each structure is given as a SMILES string. Calls of active or inactive are those of the source. How the source made its calls: active means hit-call score of the fitted dose curve at least 0.9, where 1 is the maximum; inactive means score below 0.9.

What all share (conditions): mRNA level, 48 h; actives raise or lower the signal
Read-out in test [1]: ABC Transporter (ABCC2), ABCC2 (gene 1244)
The test is described as follows: LTEA_HepaRG_ABCC2: Life Technologies and Expression Analysis (LTEA) Assay for ABC Transporter (ABCC2) using HepaRG (AID 2283464). In outline: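 HepaRG, 48 h post-plating; serum-free induction medium; cpd 8-pt, 100 uM top, half-log, 0.5% DMSO, duplicate, 48 h. Readout: ABCC2 mRNA by qRT-PCR, norm. ACTB/GAPDH/POLR2A. Bidirectional fit vs DMSO baseline.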

Read-out in test [2]: Broad substrate specificity ATP-binding cassette transporter ABCG2 (Homo sapiens) (UniProt Q9UNQ0)
Put plainly: LTEA_HepaRG_ABCG2: Life Technologies and Expression Analysis (LTEA) Assay for ABC Transporter (ABCG2) using HepaRG (AID 2283465). An outline of the steps:
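Differentiated HepaRG cells in serum-free induction medium were exposed for 48 h, in duplicate, to eight half-log concentrations up to 100 uM in 0.5% DMSO. ABCG2 mRNA was measured by TaqMan qRT-PCR, normalized to ACTB, GAPDH and POLR2A, and fitted bidirectionally versus DMSO.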

Read-out in test [3]: ATP-citrate lyase (ACLY), ACLY (gene 47)
Put plainly: LTEA_HepaRG_ACLY: Life Technologies and Expression Analysis (LTEA) Assay for ATP-citrate lyase (ACLY) using HepaRG (AID 2283466). In outline: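 Differentiated human HepaRG cells in serum-free induction medium exposed 48 h, in duplicate, to eight half-log concentrations from 100 uM top in 0.5% DMSO; ACLY mRNA measured by qRT-PCR, normalized to ACTB, GAPDH, POLR2A, fitted bidirectionally versus DMSO.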

Read-out in test [4]: Peroxisomal acyl-coenzyme A oxidase 1 (ACOX1) gene, ACOX1 (gene 51)
The test is described as follows: LTEA_HepaRG_ACOX1: Life Technologies and Expression Analysis (LTEA) Assay for Peroxisomal acyl-coenzyme A oxidase 1 (ACOX1) gene using HepaRG (AID 2283467). An outline of the steps: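 Differentiated human HepaRG cells were exposed in duplicate for 48 h in serum-free induction medium to eight half-log concentrations up to 100 uM in 0.5% DMSO. ACOX1 mRNA was then quantified by TaqMan qRT-PCR, normalized to ACTB, GAPDH and POLR2A.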

Read-out in test [5]: Alkaline Phosphatase, Placental (ALPP) gene, ALPP (gene 250)
Put plainly: LTEA_HepaRG_ALPP: Life Technologies and Expression Analysis (LTEA) Assay for Alkaline Phosphatase, Placental (ALPP) gene using HepaRG (AID 2283468). An outline of the steps: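 HepaRG, 48 h plating then 48 h dosing, serum-free induction medium, 0.5% DMSO. 8 conc, half-log, max 100 uM, duplicates. Endpoint: ALPP transcript by qRT-PCR, housekeeping-normalized; gain or loss fitted vs DMSO.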

Read-out in test [6]: Bcl-2 (BAX) gene, BAX (gene 581)
The test is described as follows: LTEA_HepaRG_BAX: Life Technologies and Expression Analysis (LTEA) Assay for Bcl-2 (BAX) gene using HepaRG (AID 2283470). In outline:
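Concentration-response endpoint fitted in both directions relative to 0.5% DMSO vehicle. Human HepaRG cultures receive test chemicals for 48 h at up to 100 uM; BAX mRNA is quantified by qRT-PCR against housekeeping genes.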

Read-out in test [7]: adenosine kinase (ADK) gene, ADK (gene 132)
Put plainly: LTEA_HepaRG_ADK: Life Technologies and Expression Analysis (LTEA) Assay for adenosine kinase (ADK) gene using HepaRG (AID 2283471). In outline: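 ADK expression quantified by qRT-PCR, normalised to three housekeeping genes, after 48 h exposure of HepaRG cells to eight concentrations (top 100 uM, half-log steps, duplicate, 0.5% DMSO). Up- or down-regulation fitted relative to vehicle.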

Read-out in test [8]: Alpha-fetoprotein (AFP) gene, AFP (gene 174)
The test is described as follows: LTEA_HepaRG_AFP: Life Technologies and Expression Analysis (LTEA) Assay for Alpha-fetoprotein (AFP) gene using HepaRG (AID 2283472). In outline:
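After a 48 h plating period, cells are moved to serum-free induction medium and dosed in duplicate (100 uM maximum, half-log dilutions, 0.5% DMSO) for another 48 h. Total RNA goes to TaqMan qRT-PCR; AFP signal is housekeeping-normalized.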

Read-out in the next test: BCL2L11 (gene 10018)
The test is described as follows: LTEA_HepaRG_BCL2L11: Life Technologies and Expression Analysis (LTEA) Assay for Bcl-2 (BCL2L11) gene using HepaRG (AID 2283473). An outline of the steps: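 Read-out is BCL2L11 transcript level by qRT-PCR, normalized to three housekeeping genes and fitted bidirectionally against 0.5% DMSO vehicle. HepaRG cells received chemicals for 48 h in serum-free induction medium, 100 uM down in half-log dilutions.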

Read-out in test [9]: Apolipoprotein A-V (APOA5) gene, APOA5 (gene 116519)
Put plainly: LTEA_HepaRG_APOA5: Life Technologies and Expression Analysis (LTEA) Assay for Apolipoprotein A-V (APOA5) gene using HepaRG (AID 2283474). In outline: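 Readout is APOA5 transcript level by qRT-PCR on Fluidigm dynamic arrays, normalized to three housekeeping genes. HepaRG cultures received chemicals for 48 h at up to 100 uM (half-log steps, 0.5% DMSO), with gain or loss scored relative to DMSO.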

Read-out in test [10]: Apoptosis regulator Bcl-2 (Homo sapiens) (UniProt P10415)
The test is described as follows: LTEA_HepaRG_BCL2: Life Technologies and Expression Analysis (LTEA) Assay for Bcl-2 gene using HepaRG (AID 2283475). In outline:
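Expression change of BCL2 mRNA in HepaRG after 48 h dosing, quantified by TaqMan qRT-PCR against three endogenous controls. Concentration-response used eight points up to 100 uM, vehicle 0.5% DMSO.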

Read-out in test [11]: Bcl-2 (BID) gene, BID (gene 637)
The test is described as follows: LTEA_HepaRG_BID: Life Technologies and Expression Analysis (LTEA) Assay for Bcl-2 (BID) gene using HepaRG (AID 2283476). In outline:
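Gain or loss of BID expression is fitted relative to 0.5% DMSO vehicle. Human HepaRG liver cells received a 48 h chemical exposure over an eight-point concentration range.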

Read-out in a further test: Caspase-3 (Homo sapiens) (UniProt P42574)
The test is described as follows: LTEA_HepaRG_CASP3: Life Technologies and Expression Analysis (LTEA) Assay for cysteine-aspartic acid protease (CASP3) using HepaRG (AID 2283477). An outline of the steps: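 Read-out is CASP3 mRNA level by TaqMan qRT-PCR in human HepaRG cells after 48 h chemical exposure. Eight half-log concentrations topping at 100 uM were tested in 0.5% DMSO; gain or loss was fitted relative to DMSO.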

Read-out in test [12]: Cytochrome P450 (CYP24A1), CYP24A1 (gene 1591)
Put plainly: LTEA_HepaRG_CYP24A1: Life Technologies and Expression Analysis (LTEA) Assay for Cytochrome P450 (CYP24A1) using HepaRG (AID 2283478). An outline of the steps:
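HepaRG, 48 h chemical exposure, 8-pt half-log CRC from 100 uM, 0.5% DMSO vehicle, duplicates. Endpoint: CYP24A1 mRNA by Fluidigm TaqMan qRT-PCR, normalized ACTB/GAPDH/POLR2A; gain/loss fit vs DMSO.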

Read-out in test [13]: Cytochrome P450 (CYP1A2), CYP1A2 (gene 1544)
Put plainly: LTEA_HepaRG_CYP1A2: Life Technologies and Expression Analysis (LTEA) Assay for Cytochrome P450 (CYP1A2) using HepaRG (AID 2283479). An outline of the steps: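 CYP1A2 transcript induction or loss, quantified by Fluidigm qRT-PCR against three housekeeping genes, was fitted bidirectionally against 0.5% DMSO controls. Human HepaRG cells received eight half-log concentrations from 100 uM over 48 h.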

Read-out in test [14]: cysteine-aspartic acid protease (CASP8), CASP8 (gene 841)
The test is described as follows: LTEA_HepaRG_CASP8: Life Technologies and Expression Analysis (LTEA) Assay for cysteine-aspartic acid protease (CASP8) using HepaRG (AID 2283480). In outline:
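Differentiated human HepaRG cells, plated 48 h then switched to serum-free induction medium, were exposed in duplicate for 48 h to 8 half-log concentrations up to 100 uM in 0.5% DMSO. CASP8 mRNA was quantified by qRT-PCR, normalized to ACTB/GAPDH/POLR2A.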

Read-out in test [15]: Cytochrome P450 (CYP2B6), CYP2B6 (gene 1555)
Put plainly: LTEA_HepaRG_CYP2B6: Life Technologies and Expression Analysis (LTEA) Assay for Cytochrome P450 (CYP2B6) using HepaRG (AID 2283481). An outline of the steps:
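HepaRG cells plated 48 h, switched to serum-free induction medium, then dosed 48 h (8 points, half-log from 100 uM, 0.5% DMSO). RNA isolated; CYP2B6 expression measured by qRT-PCR; gain or loss fitted relative to DMSO.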

Read-out in test [16]: Cytochrome P450 2C19 (Homo sapiens) (UniProt P33261)
The test is described as follows: LTEA_HepaRG_CYP2C19: Life Technologies and Expression Analysis (LTEA) Assay for CYP2C19 using HepaRG (AID 2283482). In outline:
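Transcript levels of CYP2C19 were quantified by qRT-PCR after HepaRG cells were treated for 48 hours with test chemicals up to 100 uM (eight half-log concentrations, 0.5% DMSO vehicle). Gain or loss of signal was fitted relative to DMSO.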

Read-out in the next test: CYP2C8 (gene 1558)
Put plainly: LTEA_HepaRG_CYP2C8: Life Technologies and Expression Analysis (LTEA) Assay for CYP2C8 using HepaRG (AID 2283483). In outline: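 Differentiated human HepaRG cells were exposed for 48 h in serum-free induction medium to eight half-log concentrations up to 100 uM in 0.5% DMSO, in duplicate. CYP2C8 mRNA was measured by TaqMan qRT-PCR, normalized to ACTB, GAPDH and POLR2A, and fitted bidirectionally against DMSO.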

Read-out in test [17]: Bcl-2 (BAD) gene, BAD (gene 572)
Put plainly: LTEA_HepaRG_BAD: Life Technologies and Expression Analysis (LTEA) Assay for Bcl-2 (BAD) gene using HepaRG (AID 2283469). An outline of the steps: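 Differentiated human HepaRG cells in serum-free induction medium were exposed in duplicate for 48 h to eight concentrations (top 100 uM, half-log steps, 0.5% DMSO). BAD mRNA was quantified by qRT-PCR normalised to ACTB, GAPDH and POLR2A, with bidirectional fitting versus DMSO.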

Sequence of Caspase-3 (Homo sapiens) (P42574 whole entry, looked up): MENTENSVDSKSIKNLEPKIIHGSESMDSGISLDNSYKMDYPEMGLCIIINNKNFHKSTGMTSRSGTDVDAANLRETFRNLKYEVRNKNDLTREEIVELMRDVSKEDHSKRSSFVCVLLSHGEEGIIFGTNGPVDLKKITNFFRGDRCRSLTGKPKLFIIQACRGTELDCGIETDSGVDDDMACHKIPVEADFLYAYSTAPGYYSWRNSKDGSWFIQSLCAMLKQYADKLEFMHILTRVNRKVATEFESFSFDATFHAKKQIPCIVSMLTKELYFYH
Sequence of Cytochrome P450 2C19 (Homo sapiens) (P33261 whole entry, looked up): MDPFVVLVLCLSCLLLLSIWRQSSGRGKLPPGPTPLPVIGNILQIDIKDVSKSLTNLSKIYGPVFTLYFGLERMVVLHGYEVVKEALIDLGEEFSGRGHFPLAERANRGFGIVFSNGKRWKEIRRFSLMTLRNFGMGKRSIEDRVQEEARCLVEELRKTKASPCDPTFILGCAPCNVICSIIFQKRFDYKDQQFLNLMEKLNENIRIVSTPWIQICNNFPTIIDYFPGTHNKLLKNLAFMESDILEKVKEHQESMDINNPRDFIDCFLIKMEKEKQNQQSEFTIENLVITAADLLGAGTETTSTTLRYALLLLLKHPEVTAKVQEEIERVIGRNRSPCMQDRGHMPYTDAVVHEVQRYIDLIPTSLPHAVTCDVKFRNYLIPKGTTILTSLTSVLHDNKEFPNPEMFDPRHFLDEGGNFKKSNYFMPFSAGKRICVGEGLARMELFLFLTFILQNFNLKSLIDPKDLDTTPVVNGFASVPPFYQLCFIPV
Sequence of Apoptosis regulator Bcl-2 (Homo sapiens) (P10415 whole entry, looked up): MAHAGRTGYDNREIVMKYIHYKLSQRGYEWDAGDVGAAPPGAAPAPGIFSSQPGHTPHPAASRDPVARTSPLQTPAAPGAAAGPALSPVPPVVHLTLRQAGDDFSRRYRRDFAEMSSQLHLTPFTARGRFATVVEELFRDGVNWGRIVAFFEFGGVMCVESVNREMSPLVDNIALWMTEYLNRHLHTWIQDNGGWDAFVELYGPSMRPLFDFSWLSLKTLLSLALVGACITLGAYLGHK
Sequence of Broad substrate specificity ATP-binding cassette transporter ABCG2 (Homo sapiens) (Q9UNQ0 whole entry, looked up): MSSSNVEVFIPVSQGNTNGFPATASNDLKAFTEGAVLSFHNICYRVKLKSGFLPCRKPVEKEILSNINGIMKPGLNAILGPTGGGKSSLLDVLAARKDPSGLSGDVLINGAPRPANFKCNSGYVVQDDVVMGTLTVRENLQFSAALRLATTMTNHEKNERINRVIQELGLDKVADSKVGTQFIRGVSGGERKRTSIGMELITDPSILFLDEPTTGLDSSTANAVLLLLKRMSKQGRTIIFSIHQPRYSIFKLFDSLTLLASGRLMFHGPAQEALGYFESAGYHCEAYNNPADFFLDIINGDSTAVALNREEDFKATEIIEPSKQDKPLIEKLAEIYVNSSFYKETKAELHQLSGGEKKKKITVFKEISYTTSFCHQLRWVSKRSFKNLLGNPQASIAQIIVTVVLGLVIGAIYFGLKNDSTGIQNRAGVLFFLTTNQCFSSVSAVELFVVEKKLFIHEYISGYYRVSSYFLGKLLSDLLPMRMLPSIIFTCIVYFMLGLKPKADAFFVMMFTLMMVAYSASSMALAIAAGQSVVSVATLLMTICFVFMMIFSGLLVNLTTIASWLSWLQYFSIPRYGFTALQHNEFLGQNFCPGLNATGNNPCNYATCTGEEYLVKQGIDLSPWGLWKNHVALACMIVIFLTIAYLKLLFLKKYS

On to `CC(Cc1ccc(OCC(=O)O)cc1)NCC(O)c1csc(C(F)(F)F)n1` (stereo not given), for which the call in test [1], in test [2], in test [3], in test [4], in test [6] and in test [7] was inactive. The outcome (in [8]; with BCL2L11 (gene 10018); in test [9]; in test [11]; with Caspase-3 (Homo sapiens); in [14]) was inactive. Further, the call (in [15]; in [16]; with CYP2C8 (gene 1558)) was inactive. In addition, the AC50 in test [5] is 0.0552 µM (active); in test [10] it was 0.125 µM (active); in test [12] it was 0.00316 µM (active); in [13] it was 0.0181 µM (active).
For `CCOP(=S)(OCC)SCSCC`, the call in [1], in [2], in test [3], in [4], in [5] and in test [6] was inactive. In addition, the call (in [7]; in test [8]; with BCL2L11 (gene 10018); in test [9]; in [10]; in test [11]) was inactive. Further, the call (with Caspase-3 (Homo sapiens); in [12]; in test [13]; in test [14]; in the test with CYP2C8 (gene 1558)) was inactive. Further, the results for the AC50 in [15] and in [16] were 4.47 µM (active) and 11.2 µM (active), respectively.
Regarding `c1cc2c3c(cccc3c1)CC2`, the compound was called inactive in test [1], in test [2], in [3], in test [4], in test [5] and in test [6]. Besides, the call (in test [7]; in test [8]; with BCL2L11 (gene 10018); in test [9]; in test [10]; in [11]) was inactive. Moreover, the compound was classed as inactive (in the test with Caspase-3 (Homo sapiens); in test [12]; in test [13]; in test [14]; in test [16]; in the test with CYP2C8 (gene 1558)). The AC50 in test [15] was 50 µM (active).
In the case of `O=P(Oc1ccccc1)(Oc1ccccc1)Oc1ccccc1`, the AC50 in test [1] was 8.94 µM (active); in [2], 8.36 µM (active); in [3] it was 71.6 µM (active); in [8], 50 µM (active); in test [9] it was 50 µM (active); in test [10] it was 80.4 µM (active). Moreover, the AC50 in [13] is 27.4 µM (active); in [15], 1.23 µM (active); in test [16], 2.95 µM (active); in the test with CYP2C8 (gene 1558), 12.4 µM (active). Further, the outcome (in [4]; in test [17]; in [6]; in [7]; with BCL2L11 (gene 10018); in test [11]) was inactive. Moreover, the compound was classed as inactive (in the test with Caspase-3 (Homo sapiens); in test [12]; in [14]).
As for `CC(C)(C)OOC(C)(C)C`, the compound was called inactive in test [1], in [2], in [3], in test [4], in test [5] and in test [6]. The outcome (in test [7]; in [8]; with BCL2L11 (gene 10018); in test [9]; in test [10]; in test [11]) was inactive. For the same compound, the compound was called inactive (with Caspase-3 (Homo sapiens); in [12]; in test [13]; in [14]; in test [15]; in [16]). Moreover, in the test with CYP2C8 (gene 1558), the call was inactive.
